GLP1R ag – agonists of human GLP-1 receptor; Potency, µM (top dose mostly 45.6 µM), most hits filed as activators; hit rate 0.007% among 380,000; P43220; HEK293 GLP-1R CRE-luciferase, luminescence, 4-6 h; cells express a hypersensitive GLP-1R form; AID 624172
GLP-1R inv ag – inverse agonists of human GLP-1 receptor; P43220; HEK293 GLP-1R CRE-luciferase, luminescence, 24 h; GLP-1R form is constitutively active; Potency, µM (series often up to 38.3 µM), usual class: inhibitors; hit rate 1.6% among 410,000; note: nearly all actives have a fitted effect of over 55% in size
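Luminescence readout: a drop in cAMP-driven luciferase signal flags inverse agonism at a constitutively active GLP-1R stably expressed in HEK293. Compound exposure lasted 24 hr at 37 deg C, 5% CO2.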
PTHR1 agonist – agonists of human PTHR1 parathyroid hormone receptor | Q03431 | HEK293 GP2 PTHR1 cells, GloSensor cAMP luminescence, 1 h | Potency, µM (doses to about 115 µM), actives largely listed as activators | hit rate 0.075% among 410,000; note: nearly all actives have a fitted effect of over 55% in size
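HEK-293-derived GP2 cells expressing PTHR1 and a GloSensor cAMP reporter, 3,000/well, plated overnight, given luciferin plus IBMX (each 0.5 mM as added) for 1 h at 37 °C, then compound for 1 h at 37 °C. Luminescence was read after 15 min at room temperature.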
HEK293 tox – cytotoxic in the GLP-1 receptor inverse agonist counter-screen | HEK293 cAMP-luciferase reporter cells, luminescence, 24 h | Potency, µM (top dose mostly 38.3 µM), most hits filed as inhibitors | hit rate 0.13% among 410,000;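 note: loss of luciferase light is scored as toxicity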
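Cells in DMEM/10% Nu serum/1% pen-strep, 1536-well format. Pre-incubated 12 h, dosed with 23 nL compound, incubated a further 24 h. Luciferase detection, 12 min at room temp, luminescence.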
Each line names hits and unclear results; the compound was inactive in the other large screens. An excerpt weighted towards active compounds, which were near 1.7% of everything screened. Calls come from the whole dose curve; as a rule, active = well fitted curve in the direction sought with a large enough effect; inconclusive = small, poorly fitted or top-dose-only effect, or another doubt; inactive = no such curve, though single readings can be large; an effect the other way counts as inactive or inconclusive.

CCCCCCCCCCCCCCCC[n+]1ccc(/C=N/O)cc1	GLP-1R inv ag 8.9µM, HEK293 tox inconclusive
Cc1ccccc1C1CC(=O)Nc2ccc3ccccc3c21 (configuration not stated)	GLP-1R inv ag inconclusive
COc1ccc(CNC(=O)Nc2nc(C(N)Cc3ccc(C(F)(F)F)cc3)cs2)cc1 (configuration not stated)	GLP-1R inv ag inconclusive, HEK293 tox inconclusive
COc1ccccc1CNc1nc(NCc2ccccc2SC)c2sccc2n1	GLP-1R inv ag inconclusive
COC(=O)C1=C(c2ccc(F)cc2OCc2ccccc2)C[C@@H]2CC[C@H]1N2C(=O)NCc1ccc(N(C)C)cc1	GLP-1R inv ag 10µM
COC(=O)C1=C(c2cccc(OCc3ccccc3)c2)C[C@@H]2CC[C@H]1N2C(=O)NCc1ccccc1C(F)(F)F	GLP-1R inv ag 4µM
O=[N+]([O-])c1c(Cl)c(Cl)c(Cl)c(Cl)c1Cl	none
COc1ccc(-n2c(/C=C/c3ccc(O)cc3)nc3ccccc3c2=O)cc1	GLP-1R inv ag 10µM
Cc1cccc(NC(=O)c2oc3ccccc3c2NC(=O)c2cc(=O)c3cc(Cl)ccc3o2)c1	none (no result: GLP1R ag)
C=CCC1(O)CCC2C3CCC4=CC(=O)CCC4=C3C=CC21C (configuration not stated)	none (no result: GLP-1R inv ag, PTHR1 agonist, HEK293 tox)
COc1ccc(-c2cc(CNc3nc(NC(C)C)nc4cc(-c5ccccc5)sc34)on2)cc1	GLP-1R inv ag inconclusive, HEK293 tox inconclusive
c1ccc2c(c1)[IH]c1ccccc1-2	GLP-1R inv ag 4.5µM, HEK293 tox inconclusive
